Compounds with a hit are over-represented: about 1.3% of the library has one in this group of screens.
KLK7 zymogen act = activates the human kallikrein-7 zymogen | P49862 | purified proKLK7, EDANS-DABCYL substrate fluorescence; 100% is mature enzyme control, 0% vehicle | activation, % at 7 µM | 370,000 compounds, 0.9% hits | AID 652039;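 active = activation above the mean of all tested compounds plus 3 SD, computed per campaign excluding outliers beyond control limits, cut at about 13% in these data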
NPR2 activator = GC-B (human) receptor activation; HEK293-GC-B cells, CNP EC30, cGMP TR-FRET; 0% at EC30 CNP, 100% saturating CNP; activation, % at 10 µM; 370,000 compounds, 0.11% hits;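 active = activation at 10 µM reaching about 35% in either raw or pattern-adjusted values, limit read from the data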
HIF act = HIF pathway transcriptional activation | U2OS HRE-luciferase reporter, luminescence; normalized: DMSO 0%, desferrioxamine 100% | AID 1910 | activation, % at 7.5 µM (by protocol) | 300,000 compounds, 0.32% hits;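 active = mean activation of at least 10% of the iron chelator positive control signal, with at least half of replicates also reaching 10%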
GC-A act = GC-A (human) enzyme activation; activation, % at 10 µM; HEK293 GC-A cells, cGMP TR-FRET, EC30 ANP; 0% at EC30 ANP, 100% saturating ANP; 370,000 compounds, 0.14% hits; P16066; in the data active = activation above about 40%
Active calls of the source: *.

COc1ccc(-c2nc3ccccc3n2Cc2ccc(C)cc2)cc1 was read as KLK7 zymogen act 0, NPR2 activator 48*, HIF act 1 and GC-A act 63*.
`CCOC(=O)[C@@]12CCCC=C1N(CCc1ccc(Cl)cc1)C(=O)[C@H]2CC(=O)N1CCN(C(=O)c2ccco2)CC1` gave KLK7 zymogen act -1, NPR2 activator -1 and GC-A act 2.
`Cc1ccccc1NC(=O)CN(C)S(=O)(=O)c1ccc(-c2ccc(=O)[nH]n2)s1` gave KLK7 zymogen act 0, NPR2 activator -3, HIF act 519* and GC-A act -3.
Screening COc1cccc(C2c3[nH]c4ccccc4c3C[C@H]3C(=O)N(c4ccccc4C(=O)N4CCC(C(=O)O)CC4)C(=O)N23)c1 (stereo not given in full) returned KLK7 zymogen act 2, NPR2 activator 51*, HIF act 0 and GC-A act 37.
C=CCn1c(C)cc(C(=O)Cn2ncc(Cl)c(Cl)c2=O)c1C was read as KLK7 zymogen act 0, NPR2 activator 49*, HIF act -6 and GC-A act 38.
CCCCn1cnc2c(=S)nc(N)[nH]c21 was read as KLK7 zymogen act 1, NPR2 activator 80*, HIF act 0 and GC-A act 79*.
For O=C(COc1ccc(Cl)cc1Cl)N/N=C/CCc1ccccc1 the results were KLK7 zymogen act 0, NPR2 activator 1, HIF act 11* and GC-A act 1.
`COC(=O)C1=NN(c2cccc3ccccc23)C2C(=O)N(c3ccccc3OC)C(=O)C12` (stereo not given) gave KLK7 zymogen act 2, NPR2 activator -2, HIF act 0 and GC-A act -5.
COC(=O)c1cc(/C=C/c2ccccc2)on1 was read as KLK7 zymogen act -9, NPR2 activator 6, HIF act -48 and GC-A act 59*.
Screening CC(C)c1cc(-c2cc(C(=O)NCc3ccccc3)on2)nc(NC2CCCC2)n1 returned KLK7 zymogen act -4, NPR2 activator 2, HIF act 18* and GC-A act 5.
Screening Nn1c(SCC(=O)N2CCOCC2)nnc1-c1n[nH]c2c1CCC2 returned KLK7 zymogen act 0, NPR2 activator 3 and GC-A act 0.
O=C1OCC2=C1C(c1ccc(F)cc1)c1cc3c(cc1N2)OCO3 (stereo not given) was read as KLK7 zymogen act 3, NPR2 activator -7 and GC-A act -2.
`Cc1ccc(C2=NS(=O)(=O)N(C)C(C(=O)NC3CCCC3)=C2)cc1` gave KLK7 zymogen act 0, NPR2 activator 2, HIF act 31* and GC-A act 0.
Cc1ccc(-c2nc3cnccn3c2Nc2ccc3c(c2)OCO3)cc1 was read as KLK7 zymogen act 4, NPR2 activator 50*, HIF act 0 and GC-A act 51*.
Cc1ccc(Cc2c(-c3ccc(Cl)cc3)nc3ccc(Cl)cn23)cc1 was read as KLK7 zymogen act -1, NPR2 activator 26 and GC-A act 28.
`Cc1occc1C(=O)NC1CCCCCC1` gave KLK7 zymogen act 1, NPR2 activator 0, HIF act 13* and GC-A act -1.
CCOc1ccc(NC(=O)C2CCN(S(=O)(=O)c3ccc4c(c3)N(C(C)=O)CCO4)CC2)cc1 was read as KLK7 zymogen act 0, NPR2 activator 5, HIF act 25* and GC-A act -2.
Screening O=C(CSc1nnc(-c2ccccc2)n1-c1ccc(Cl)cc1)c1ccccc1Br returned KLK7 zymogen act 0, NPR2 activator -16 and GC-A act -21.
For Cc1ccccc1N1CC(O)(c2ccccc2)[N+]2=C1SCC2 (stereo not given) the results were KLK7 zymogen act -1, NPR2 activator -1, HIF act 0 and GC-A act -7.
`CC(=O)Nc1ccc(C(=O)OCC(=O)NCc2cccs2)cc1` gave KLK7 zymogen act 0, NPR2 activator 68* and GC-A act -1.
For Cc1cccc(NC(=O)CN(C)S(=O)(=O)c2ccc(-c3ccc(=O)[nH]n3)s2)c1C the results were KLK7 zymogen act 0, NPR2 activator -3, HIF act 0 and GC-A act -4.
CC(C)N1CCc2c(-c3nc4ccccc4s3)csc2C1 was read as NPR2 activator -3 and GC-A act 5.
CCn1c(C)nc2cc(C(=O)N/N=C/c3cccc(O)c3O)ccc21 was read as KLK7 zymogen act -2, NPR2 activator 0, HIF act 43* and GC-A act -3.
Cc1ccc(-c2nnc(NC(=O)COc3ccc(F)cc3Cl)o2)cc1C was read as NPR2 activator -7 and GC-A act -5.
Screening O=c1[nH]c(-c2ccccn2)nc2sc(-c3ccccc3)cc12 returned KLK7 zymogen act -9, NPR2 activator -6, HIF act 72* and GC-A act 15.
Screening Cc1cccc(C)c1OCc1cccc(C2Nc3ccccc3C(=O)N2Cc2ccco2)c1 (stereo not given) returned NPR2 activator -3 and GC-A act -8.
Screening Cc1cccn2c(=O)c3cc(C(=O)N4COCC4(C)C)sc3nc12 returned KLK7 zymogen act 3, NPR2 activator 1, HIF act 2 and GC-A act 6.
`Fc1ccc(-c2n[nH]c(=S)n2N=Cc2cccc(OCc3ccccc3)c2)cc1` gave KLK7 zymogen act 0, NPR2 activator -4 and GC-A act -5.
For Oc1c(Cl)cc(CN2CCOCC2)c2cccnc12 the results were KLK7 zymogen act 0, NPR2 activator 1 and GC-A act 1.
`CCCC(NC(=O)CCc1c(C)c2cc3c(C)c(C)oc3cc2oc1=O)C(=O)NC(Cc1ccc(Cl)cc1)C(=O)O` (stereo not given) gave KLK7 zymogen act 4, NPR2 activator -5 and GC-A act 1.
Screening CCOc1ccc(-n2c(SCC(=O)Nc3ccc(S(=O)(=O)Nc4nccs4)cc3)nnc2-c2ccccc2)cc1 returned KLK7 zymogen act 0, NPR2 activator -1 and GC-A act -1.
Cc1cc(NC(=O)CSc2nc(-c3cccs3)cc(C(F)(F)F)n2)no1 was read as KLK7 zymogen act 0, NPR2 activator -1, HIF act 0 and GC-A act -2.
`COc1ccc(OC)c(/C=N\NC(=O)c2ccc(-c3ccccc3)cc2)c1` gave KLK7 zymogen act -2, NPR2 activator -3 and GC-A act 4.
CCOC(=O)c1cc2c(=O)n3ccccc3nc2n(Cc2ccco2)c1=NC(=O)c1ccc(OC)cc1OC was read as KLK7 zymogen act 17*, NPR2 activator -2, HIF act 0 and GC-A act -4.
Screening COc1cccc(/C=N/NC(=O)c2ccc(-c3ccccc3)cc2)c1O returned KLK7 zymogen act -1, NPR2 activator -4, HIF act 47* and GC-A act -3.
Screening C#CCOCCOCCOCCNc1nc(N2CCOCC2)nc(N2CCN(C(=O)[C@H](CCC(=O)O)n3cc(C(N)CO)nn3)CC2)n1 (stereo not given in full) returned NPR2 activator -2 and GC-A act 0.

From PubChem BioAssay
